Bioassay records from PubChem BioAssay.
Many of the other results were omitted from the sample, so hits are more common in it than they were.
LmPK inh – blocks Leishmania mexicana pyruvate kinase activity. Q27686. purified LmPK, Kinase-Glo ATP luminescence, 1 h. Potency, µM (series often up to 57.5 µM), without a hit: at the top dose activity change, negative = inhibition, usual class: inhibitors. hit rate 0.37% among 290,000; note: potency is the fitted concentration of half-maximal effect; % is set by controls: 0 for no effect and ±100 for the full control effect
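Purified LmPK (0.1 nM) converted ADP (0.1 mM) to ATP with PEP (0.5 mM) in imidazole buffer pH 7.2 with KCl and MgCl2, 1 h at room temperature. ATP was read by Kinase-Glo luminescence; data normalized to uninhibited and no-enzyme controls.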
TbPYK inhibitor – T. brucei pyruvate kinase inhibition; Q57TT1; Potency, µM (highest dose often 76.8 µM), for the others: at the top dose activity, negative = inhibition, most hits filed as inhibitors; hit rate 0.12% among 410,000; TbPYK enzyme, Kinase-Glo Plus ATP luminescence, 45 min; AID 624173; note: potency is the fitted concentration of half-maximal effect; % is set by controls: 0 for no effect and ±100 for the full control effect; nearly all actives have a fitted effect of over 50% in size
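Luminescence from Kinase-Glo Plus, added after a 45-minute room-temperature reaction, served as the end-point read-out. The enzyme and substrate were preincubated with compound before ADP (130 uM final) initiated turnover. Concentration-effect curves came from normalized qHTS data.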
Sm TGR block – S. mansoni TGR enzyme inhibition. Potency, µM (top dose mostly 114 µM), for the others: at the top dose activity change, negative = inhibition, most hits filed as inhibitors. AID 485364. purified TGR, DTNB reduction, TNB absorbance 405 nm. hit rate 3% among 360,000; note: potency is the fitted concentration of half-maximal effect; % is set by controls: 0 for no effect and ±100 for the full control effect; nearly all actives have a fitted effect of over 60% in size
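First, TGR (20 nM dispensed) and NADPH were mixed with compound. Second, a 15 min room-temperature incubation followed. Third, further NADPH and then DTNB were added to start the reaction. Finally, TNB absorbance was monitored kinetically.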
Giardia FBPA inh – blocks Giardia fructose-bisphosphate aldolase activity | A8B2U2 | purified Giardia FBPA | Potency, µM (doses to about 59.6 µM), inactives show top-dose activity, negative = inhibition, usual class: inhibitors | hit rate 0.71% among 290,000 | AID 2451; note: potency is the fitted concentration of half-maximal effect; % is set by controls: 0 for no effect and ±100 for the full control effect; nearly all actives have a fitted effect of over 55% in size
Target sequence (A8B2U2 whole entry, looked up): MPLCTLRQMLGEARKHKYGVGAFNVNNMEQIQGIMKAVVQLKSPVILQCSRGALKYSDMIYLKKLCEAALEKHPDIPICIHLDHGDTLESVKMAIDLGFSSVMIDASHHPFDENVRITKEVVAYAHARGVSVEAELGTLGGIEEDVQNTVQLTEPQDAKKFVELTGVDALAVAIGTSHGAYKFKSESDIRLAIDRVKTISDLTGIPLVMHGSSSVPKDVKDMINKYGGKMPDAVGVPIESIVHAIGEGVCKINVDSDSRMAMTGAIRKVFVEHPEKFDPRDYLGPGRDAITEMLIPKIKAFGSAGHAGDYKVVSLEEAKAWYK
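Giardia FBPA (40 nM reagent) was preincubated 10 min at RT with compound (up to 57.5 uM final), then substrate plus GAPDH/TPI/NAD/arsenate coupling system with diaphorase/resazurin was added; resorufin fluorescence (525/598 nm) was read after 20 min.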
CHX counter – counter-screen hit for Shiga toxin inhibitors, cycloheximide. cell reporter, cycloheximide protein synthesis inhibition counterscreen. max response, %. hit rate 12% among 300,000; in the data active = max response mostly above about 13%, no sharp cut-off; inactive = mostly below about 14%; note: read at 38.3 µM for the half of the compounds with a filed dose; 0% is about no effect
Shiga inhibitor – Shiga toxin inhibition | hit rate 9.2% among 290,000 | Vero cells, Shiga toxin protein synthesis inhibition reporter | AID 2315 | inhibition, % at 38.7 µM; in the data active = inhibition mostly above about 28%, no sharp cut-off; inactive = mostly below about 43%; note: 0% is about no effect
* hit, by the source's call; [ ] = remark or other dose. Unless noted, calls come from the whole dose curve; as a rule, active = well fitted curve in the direction sought with a large enough effect; inconclusive = small, poorly fitted or top-dose-only effect, or another doubt; inactive = no such curve, though single readings can be large; an effect the other way counts as inactive or inconclusive.

`O=C(CCl)Nc1c2c(nn1-c1ccccc1)CSC2` gave LmPK inh 0%, TbPYK inhibitor -17%, Sm TGR block 10µM*, Giardia FBPA inh -10%, CHX counter 4 and Shiga inhibitor -3.
`Cc1cc(C)c(C)c(S(=O)(=O)NCc2ccc(C(=O)N3CCCCC3)cc2)c1C` gave LmPK inh 0%, TbPYK inhibitor 4%, Sm TGR block 2%, Giardia FBPA inh -1%, CHX counter 22* and Shiga inhibitor 39.
For CC1CCCCN1C(=O)CNCc1ccc(F)cc1 (centres undefined) the results were LmPK inh 1%, TbPYK inhibitor 2%, Sm TGR block 0%, Giardia FBPA inh inconclusive, CHX counter 17 and Shiga inhibitor 57.
Screening O=C(O)c1ccc(/C=N/N2CCN(C3c4ccccc4-c4ccccc43)CC2)cc1 returned LmPK inh 22µM*, TbPYK inhibitor -15%, Sm TGR block inconclusive, Giardia FBPA inh -1%, CHX counter -2 and Shiga inhibitor 1.
`Nc1n[nH]c2cc(=O)n(-c3cccc(C(F)(F)F)c3)nc12` gave LmPK inh -13%, TbPYK inhibitor -4%, Sm TGR block 22µM*, Giardia FBPA inh 4%, CHX counter 7 and Shiga inhibitor -4.
`O=c1[nH]c(SCc2ccccc2)nc2[nH]ncc12` gave LmPK inh -5%, TbPYK inhibitor 0%, Sm TGR block 3%, Giardia FBPA inh 2%, CHX counter 13 and Shiga inhibitor 28*.
CCOC(=O)c1ccc(N2C(=O)CC(N3CCC(Nc4ccc(F)cc4)CC3)C2=O)cc1 (centres undefined) was read as LmPK inh 3%, TbPYK inhibitor -7%, Sm TGR block 56µM*, Giardia FBPA inh -1%, CHX counter -2 and Shiga inhibitor -15.
CNC(=S)N/N=C/c1ccc(N(C)C)cc1 was read as LmPK inh -9%, TbPYK inhibitor -8%, Sm TGR block -13%, Giardia FBPA inh 2%, CHX counter 54* and Shiga inhibitor 77*.
For C/C(=N\NC(=O)c1ccccc1O)c1cccs1 the results were LmPK inh 14µM*, TbPYK inhibitor -26%, Sm TGR block 3%, Giardia FBPA inh -17%, CHX counter 32* and Shiga inhibitor 56*.
`CC(C)(C)C(=O)Nc1ccccc1C(=O)Nc1ccccn1` gave LmPK inh 5%, TbPYK inhibitor 8%, Sm TGR block -11%, Giardia FBPA inh -2%, CHX counter -1 and Shiga inhibitor 13.
For CN(C)S(=O)(=O)N1CCC(Oc2ccc(C(=O)NC3CCCCC3)cc2)CC1 the results were LmPK inh -4%, TbPYK inhibitor 0%, Sm TGR block 10%, Giardia FBPA inh 1%, CHX counter 9 and Shiga inhibitor 14.
For O=C(NCCc1ccc(Cl)cc1)C1CCN(c2ncccn2)CC1 the results were LmPK inh 4%, TbPYK inhibitor 6%, Giardia FBPA inh 6%, CHX counter 9 and Shiga inhibitor -3.
Screening COc1ccccc1C(CCN(Cc1cccs1)C(C)=O)c1ccco1 (centres undefined) returned LmPK inh 1%, TbPYK inhibitor 0%, Sm TGR block 13µM*, Giardia FBPA inh 0%, CHX counter -7 and Shiga inhibitor 15.
`CCOC(=O)c1cccc(NC(=O)c2ncoc2-c2ccco2)c1` gave TbPYK inhibitor -1% and Sm TGR block -5%.
Screening O=C(COc1ccc([N+](=O)[O-])cc1)N/N=C/c1ccccn1 returned LmPK inh 0%, TbPYK inhibitor 6%, Sm TGR block 1%, Giardia FBPA inh -18%, CHX counter -3 and Shiga inhibitor 2.
Screening Cc1ccc(-c2nc3cc(N)ccc3o2)cc1Br returned LmPK inh 0%, TbPYK inhibitor -1%, Sm TGR block -4%, Giardia FBPA inh 6% and CHX counter 39*.
O=C(Nc1ccncc1)c1ccc2ccccc2c1 was read as LmPK inh -7%, TbPYK inhibitor -5%, Sm TGR block 11%, Giardia FBPA inh -4%, CHX counter 43* and Shiga inhibitor 58*.
COc1ccc(OC)c(Nc2cc(C)nc3ccccc23)c1 was read as LmPK inh 3%, TbPYK inhibitor -9%, Sm TGR block 2%, Giardia FBPA inh 1%, CHX counter -1 and Shiga inhibitor 5.
`Cc1ccsc1/C=N/NC(=O)c1cccs1` gave LmPK inh -14%, TbPYK inhibitor 4%, Sm TGR block -3%, Giardia FBPA inh -5%, CHX counter 33* and Shiga inhibitor 77*.
For CC(C)CN1C(=O)/C(=C/c2ccco2)NC1=S the results were LmPK inh -2%, TbPYK inhibitor -20%, Sm TGR block 32µM*, Giardia FBPA inh inconclusive, CHX counter -2 and Shiga inhibitor 10.
COc1cccc(NC(=O)c2csc3c2CCCCC3)c1 was read as TbPYK inhibitor -4% and Sm TGR block -1%.
For CCn1nnnc1SCC(=O)Nc1nc2ccccc2s1 the results were LmPK inh -2%, TbPYK inhibitor 1%, Sm TGR block -26%, Giardia FBPA inh -3%, CHX counter 21* and Shiga inhibitor 10.
For Clc1cccc(-c2nc3c4ccccc4ccn3c2Cc2ccsc2)c1 the results were TbPYK inhibitor -8%.
Screening COc1ccc(S(=O)(=O)N2Cc3ccccc3CC2C(=O)Nc2cc(Cl)ccc2Cl)cc1 (centres undefined) returned TbPYK inhibitor 2% and Sm TGR block 0%.
`O=C(Nc1ccc(F)cc1F)c1csc(-c2cccs2)n1` gave LmPK inh -5%, TbPYK inhibitor 0%, Sm TGR block -3%, Giardia FBPA inh 0%, CHX counter 48* and Shiga inhibitor 118*.
`C/C(=N\NC(=O)c1nn(C)cc1Br)c1cccc(NC(=O)c2ccncc2)c1` gave LmPK inh -8%, TbPYK inhibitor -5%, Sm TGR block -3%, Giardia FBPA inh 2%, CHX counter 50* and Shiga inhibitor 84*.
`CSc1sc(C(=O)O)c2c1C(=O)CC(C)(C)C2` gave TbPYK inhibitor -3%.
`O=C(Nc1ccc(Cl)c(Cl)c1)c1ccco1` gave LmPK inh 3%, TbPYK inhibitor -4%, Sm TGR block 4%, Giardia FBPA inh -7%, CHX counter 48* and Shiga inhibitor 50*.
Screening O=C(O)CCc1ccc(-c2ccc(Br)cc2)n1Cc1ccco1 returned LmPK inh 3%, TbPYK inhibitor -3%, Sm TGR block 50µM*, Giardia FBPA inh 23%, CHX counter 2 and Shiga inhibitor -9.
